Results on 117 molecules are retold here after PubChem BioAssay AID624331 (National Center for Advancing Translational Sciences (NCATS), 2012).

Inconclusive results are not listed. Where a call stands in place of a potency, no number is given. Activity calls are given as the source filed them. Calls come from the whole dose curve; as a rule, active = well fitted activation curve with a large enough effect; inconclusive = small, poorly fitted or top-dose-only effect; inactive = no such curve, though single readings can be large or run the other way.

The assay is described as follows: qHTS assay for re-activators of p53 using a Luc reporter: Hit Validation with no p53 Expressed. In short, it runs like this: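 Counter-screen of primary hits in a cell line not transfected with p53, in Opti-MEM with 10% FBS; compounds at several concentrations (10 mM stock, 1:5; top 46.1 µM in well), 24 h at 37 deg C, 5% CO2. Luminescence read after 10 min with Amplite reagent.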
(In general: In qHTS, concentration-response curves come from the screen itself.)
Potency is the fitted concentration of half-maximal effect.

With `Oc1cccc2c(NC(=S)Nc3ccc(OC(F)F)cc3)cccc12`, the Potency result is “inactive”. Under `Cc1csc(NC(=O)CSc2nnc(-c3cccs3)n2C)n1` stands “inactive”; under `CN(Cc1ccccc1)c1ncnc2ccc(Br)cc12`, “inactive”; under `CC1C(=O)CCN(C(C)(C)C)C1C` (configuration not stated), “inactive”.

Take `CCCN1CCC(=NNC(=O)CSc2cc(C)c(Br)cc2C)CC1`: the Potency result was “inactive”. As to `COc1cc(C(C)=O)ccc1Oc1ncnc2c1cnn2-c1ccc(F)cc1`, the Potency result was “inactive”.

With `COc1ccc(C(C#N)N2N=C(c3ccccc3)CC2c2ccccc2)cc1OC` (configuration not stated), the Potency entry is “inactive”. For `CC(OC(=O)c1cccc([N+](=O)[O-])c1)C(=O)N1CCc2ccccc21` (configuration not stated), the Potency result was “inactive”. Under `O=C(CCN1C(=O)/C(=C/c2ccccc2Cl)SC1=S)N1CCOCC1` stands “inactive”. As for `CC(C)c1ccc(C(O)c2nc3ccccc3n2C)cc1` (configuration not stated), the entry is “inactive”; as for `COc1ccc(-n2cc(-c3ccccc3)[nH]c2=S)cc1`, “inactive”; as for `CCc1nnc(NC(=O)/C=C/c2ccco2)s1`, “inactive”. As for `O=C(Nc1ccccc1Cl)c1ccc2c(=O)n3c(nc2c1)CCC3`, the entry is “inactive”. With `Cc1ccc(C(=O)N/N=C2\CCc3ccccc32)c(C)c1`, the Potency entry was “inactive”. As for `Cn1ncc(Cl)c(Oc2ccc(C(C)(C)C)cc2)c1=O`, the entry is “inactive”; as for `COCCCN(C(C)=O)c1nc(-c2ccc(OC)cc2)cs1`, “inactive”. With `O=C(CSc1nc2ccccc2c(=O)[nH]1)c1ccc(O)c(O)c1`, the Potency result was “inactive”.

Consider `Cc1ccc(C)n1-c1sc2c(c1C(=O)O)CCCC2`, for which the Potency result was “inactive”.

In the case of `COc1ccccc1C(=O)NC(=S)NNC(=O)c1sc2ccccc2c1Cl`, the Potency result was “inactive”. Under `Cc1cnc(C(=O)OCC(=O)Nc2ccc(OCc3ccccc3)cc2)cn1` stands “inactive”; under `COc1ccc(C(c2nnnn2CCc2ccccc2)N2CCN(C3CCCC3)CC2)cc1` (configuration not stated), “inactive”. As to `O=C(Nc1ccc(F)cc1F)c1cc2nc3c(c(C(F)(F)F)n2n1)CCCC3`, the Potency is 5800 nM (active).

Consider `CCOc1ccc(-n2c(SCc3nc(-c4cccs4)no3)nnc2-c2ccncc2)cc1`, for which the Potency result is “inactive”. As for `COc1cccc(-c2cn3nc4c(nc3n2)CCCC4)c1`, the entry is “inactive”. As for `N#Cc1c(NC(=O)/C=C/c2ccco2)sc2c1CCCC2`, the entry is “inactive”; as for `Cc1cc(NC(=O)c2c(F)c(F)c(F)c(F)c2F)no1`, “inactive”; as for `O=C(N/N=C\c1cccc(Cl)c1)c1n[nH]c2c1CCCC2`, “inactive”.

`c1ccc2c(c1)CCN(c1nc3cc4c(cc3s1)OCO4)C2`: the Potency entry is “inactive”. Consider `O=C(NCCN1CCCCC1)Nc1cccc(C(F)(F)F)c1`, for which the Potency entry was “inactive”. Turning to `Nc1nc(-c2ccc([N+](=O)[O-])cc2)cs1`, the Potency entry is “inactive”. `O=C(/C(=C\c1ccccc1)c1nc2ccccc2[nH]1)c1ccc(Cl)cc1`: the Potency result was “inactive”. As for `Cc1cccc(C)c1NC(=O)CC(NCc1ccco1)C(=O)O` (configuration not stated), the entry is “inactive”. Under `Brc1ccccc1-c1nc(-c2ccccc2)no1` stands “inactive”.

Turning to `Cc1ccc2nc(N3C(=O)C(O)=C(C(=O)c4ccc(C)o4)C3c3ccco3)sc2c1` (configuration not stated), the Potency result is “inactive”. Take `Cc1cc2nc(-c3ccc(SCC(=O)Nc4ccc(S(=O)(=O)NC5CC5)cc4)nc3)[nH]c2cc1C`: the Potency result was “inactive”. Turning to `CCN1CCN(Cc2ccc(NC(=O)Nc3ccccc3)cc2)CC1`, the Potency result is “inactive”. Under `Cc1ccc(C(=O)NC(=C(Cl)Cl)S(=O)(=O)c2ccccc2)cc1` stands “inactive”; under `Nc1nonc1-n1nnc(C(=O)N/N=C/c2ccc(Br)cc2)c1CSC1=NCCS1`, “inactive”; under `O=C1CCCC(O)=C1N=Nc1c(Cl)cc(Cl)cc1Cl`, “inactive”. As for `COc1cc(C(=O)NCC(=O)Nc2c(C)cccc2C)ccc1OCc1ccccc1`, the Potency entry was “inactive”. Under `Cc1csc2nc(COC(=O)c3cccc(N(C)C)c3)cc(=O)n12` stands “inactive”. As for `COc1ccc(CC(=O)Nc2ccc(C(=O)Nc3ccccc3C(=O)O)cc2)cc1OC`, the entry is “inactive”; as for `COc1ccc(CNC(=O)NC2CCCCC2)cc1`, “inactive”. Consider `Cc1c(C(=O)N2CCc3ccccc32)oc2c1C(=O)CC(C)(C)C2`, for which the Potency entry was “inactive”. Under `Cc1ccc(C(=O)c2cc([N+](=O)[O-])ccc2N2CCCCC2)cc1C` stands “inactive”; under `Cc1occc1C(=O)NN=C1C2CC3CC(C2)CC1C3`, “inactive”; under `O=C(N/N=C\c1cc(Cl)ccc1O)c1ccc(S(=O)(=O)N2CCCCC2)cc1`, “inactive”.

`CN(C)CCCn1c(SCC(=O)Nc2nccs2)nnc1-c1ccncc1`: the Potency result is “inactive”. As for `O=C(NC12CC3CC(CC(C3)C1)C2)c1ccc(-c2cccc(Cl)c2)o1`, the entry is “inactive”; as for `Cc1ccc(OCCN2CCOCC2)cc1C`, “inactive”; as for `COc1ccccc1OCCn1nnc2ccccc21`, “inactive”. In the case of `C(=C\c1nc(-c2ccccc2)no1)/c1ccccc1`, the Potency result was “inactive”. Regarding `CCOC(=O)N/N=C\c1ccc(C)s1`, the Potency entry is “inactive”. As for `Cc1cc(C)cc(OCC(=O)NNC(=O)c2ccccn2)c1`, the entry is “inactive”; as for `NNC(=O)c1cccc(O)c1`, “inactive”; as for `O=C(CCC1CCCC1)Nc1ccc(Br)cn1`, “inactive”.

In the case of `Oc1ccccc1-c1cc(-c2ccccc2)n[nH]1`, the Potency result is “inactive”. Under `CCCCCNC(=O)N[C@H](C(=O)O)C(C)C` stands “inactive”. Under `O=C(C1CCCN1S(=O)(=O)c1ccc(Cl)cc1)N1CCOCC1` (configuration not stated) stands “inactive”; under `COc1ccc(-c2nc(-c3ccc(NC(=O)c4ccncc4)cc3)no2)cc1OC`, “inactive”. As for `CCc1nnc(NC(=O)C2Cc3ccccc3CN2S(=O)(=O)c2cccs2)s1` (configuration not stated), the entry is “inactive”. Regarding `Cc1cc(NC(=O)c2cccc(COc3ccc(Br)cc3)c2)no1`, the Potency entry was “inactive”. Turning to `O=C(O)C1C2C=CC(C2)C1C(=O)Nc1ccccc1Br` (configuration not stated), the Potency entry is “inactive”. Under `O=C(/C=C/c1ccco1)Nc1ccc2nn(-c3ccccc3)nc2c1` stands “inactive”; under `O=C(Nc1ccccc1N1CCCCC1)c1ccc([N+](=O)[O-])o1`, “inactive”; under `S=c1[nH]nc(-c2ccco2)n1Cc1ccccc1`, “inactive”. Under `CCOc1ccc(N/C=C/C(=O)c2ccccc2)c([N+](=O)[O-])c1` stands “inactive”; under `COc1cc(NC(=O)CN2C(=O)COc3ccc(S(=O)(=O)N4CCCC4)cc32)cc(OC)c1`, “inactive”; under `Cc1cc(C(F)(F)F)c(C#N)c(SCC(=O)Nc2nc3ccccc3s2)n1`, 116 nM (active).

Take `COC(=O)c1ccc(CSc2nnc(-c3c[nH]c4ccccc34)n2-c2ccccc2)cc1`: the Potency entry was “inactive”. Turning to `Cc1cc(-c2nnc(SCc3ccccn3)o2)no1`, the Potency result was “inactive”. As for `COc1ccc(-n2cnc3c(cnn3CCC#N)c2=N)cc1`, the entry is “inactive”; as for `O=C(NNC(=S)NC1CCCCC1)c1cccs1`, “inactive”.

As to `CC(C)(C)OC(=O)N1CCC(C(=O)Nc2ccc3c(c2)CCC3)CC1`, the Potency result was “inactive”.

As to `CCc1ccc(NC(=O)c2cnn3ccccc23)cc1`, the Potency entry was “inactive”. Turning to `COc1ccccc1-c1nc(-c2ccc(Br)o2)no1`, the Potency is 820 nM (active). As for `OCCNc1nc(NCc2ccccc2)c2ccccc2n1`, the entry is “inactive”. Under `Cc1ccsc1/C=C(\C#N)C(=O)Nc1c(C)n(C)n(-c2ccccc2)c1=O` stands “inactive”; under `CCOc1ccc(-c2nnc(SCC(=O)N3CCNC3=O)o2)cc1`, “inactive”. For the molecule `COc1ccc(-c2nnc(SCC(=O)/C(C#N)=C(\C)N)o2)cc1`, the Potency entry is “inactive”. `Cc1cc(NC(c2cccnc2)c2ccc3cccnc3c2O)no1` (configuration not stated): the Potency result was “inactive”. With `O=c1[nH]c2ccc(N/C(=N/S(=O)(=O)c3ccccc3)c3ccccc3)cc2[nH]1`, the Potency result is “inactive”. Under `N#Cc1cnc(Oc2ccc(Cl)cc2)nc1N` stands “inactive”; under `O=C1CCCC(O)=C1N=Nc1ccc2c(c1)OCO2`, “inactive”; under `Fc1ccccc1/C=C/c1ccc2ccccc2n1`, “inactive”. As for `Cc1nc(SCC(=O)Nc2nccs2)c(C#N)c(C)c1C`, the entry is “inactive”. For `COc1cccc(/C=N/NC(=O)CCc2n[nH]c(=O)[nH]c2=O)c1O`, the Potency entry is “inactive”. Under `Clc1cccc(Cl)c1CSc1nnc2ccccn12` stands “inactive”; under `CC(=O)Oc1ccc(Cl)cc1/C=C/c1ccc2ccccc2n1`, 23100 nM (active); under `Cc1ccc2nc(-c3ccc(NC(=O)COC(=O)c4cncc(Br)c4)cc3)sc2c1`, “inactive”. As to `CCOC(=O)c1sc(NC(=S)NC(=O)c2ccco2)nc1C`, the Potency entry was “inactive”. For `COc1ccc(N2COC3c4cccc5cccc(c45)C32)cc1` (configuration not stated), the Potency result is “inactive”. Turning to `COc1cccc(C(=O)Nc2ccc(NC(=O)C(C)(C)C)cn2)c1`, the Potency was 461 nM (active). `CCCCn1c(O)c(N=Nc2ccccc2O)c2ccccc21`: the Potency result was “inactive”. For `Cc1ccc(NC(=S)NC(=O)C2CCCCC2)c(Br)c1`, the Potency entry is “inactive”.

In the case of `CC(=O)N/C(=C/c1ccc2c(c1)OCO2)C(=O)Nc1ccccc1`, the Potency result was “inactive”.

Regarding `O=C(/C=C/c1ccco1)Nc1ccccn1`, the Potency result is “inactive”.

Turning to `CC(=O)c1cc2c(C)c(C(=O)c3ccccc3)oc2cc1O`, the Potency entry is “inactive”. As for `CN(C)c1ccc(N=Cc2nc(-c3ccccc3)oc2OC(=O)c2cccc(Cl)c2)cc1`, the entry is “inactive”. As for `Cc1ncsc1C(=O)Nc1nc2c(s1)CCCC2`, the entry is “inactive”. Under `CCSc1nnc(SCC(=O)NC2CCCCC2)s1` stands “inactive”. Consider `CC(C)CNC(=S)Nc1ccc(Oc2ccccc2)cc1`, for which the Potency entry is “inactive”. Under `O=C(N/N=C/c1cccc(F)c1)NC1CCCCC1` stands “inactive”; under `CC(C)C(=O)NC(c1cccs1)c1cc([N+](=O)[O-])c2cccnc2c1O` (configuration not stated), “inactive”. For the molecule `C/C(Cn1nnc([N+](=O)[O-])n1)=N\NC(=O)c1ccc(C)cc1`, the Potency result was “inactive”. Under `Cc1ccc(C)c(/C=C/C(=O)c2ccccc(=O)c2O)c1` stands “inactive”; under `Cc1cc(/C=C2/C(=O)NN(c3ccccc3)C2=O)c(C)n1-c1cccc(O)c1`, “inactive”; under `O=C(CSc1nnc(-c2ccc(O)cc2)o1)Nc1ccc2c(c1)OCCO2`, “inactive”. As for `CSC1=NCCN1C(=O)c1ccc(Br)o1`, the entry is “inactive”; as for `Cc1nn(-c2ccccc2)c(/N=C/c2ccccc2O)c1-c1ccccc1`, “inactive”. Under `CCOC(=O)C1=C(C)Nc2ncnn2C1c1c[nH]c2ccccc12` (configuration not stated) stands “inactive”; under `O=c1oc2ccccc2cc1-c1cn(-c2ccccc2)c(=S)[nH]1`, “inactive”; under `C/C(CC(C)C)=N\NC(=O)Nc1ccccc1`, “inactive”. With `Cn1c(CCN2CCCCC2)nc2cc(NC(=O)Nc3ccccc3)ccc21`, the Potency result was “inactive”. As for `CCOC(=O)c1c(C)[nH]c(C(=O)CSc2ccccc2)c1C`, the entry is “inactive”; as for `O=C(Nc1nc(-c2ccco2)c(-c2ccco2)s1)c1ccc(F)cc1F`, “inactive”. Regarding `Cc1ccc(NC(=S)NC(=O)c2cccs2)cc1F`, the Potency result is “inactive”.
